Results taken from ChEMBL document CHEMBL1961873, “Compounds: GSK PKIS; Assays: Nanosyn kinase panel” (2012).

These molecules were tested against Serine/threonine-protein kinase PAK 5 (Homo sapiens) (UniProt Q9P286). Conditions: at 0.1 µM.
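Also: values are mean percent inhibition of PAK5 from a kinase inhibitor set screen.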

Serine/threonine-protein kinase PAK 5 (Homo sapiens), sequence (Q9P286 whole entry, looked up): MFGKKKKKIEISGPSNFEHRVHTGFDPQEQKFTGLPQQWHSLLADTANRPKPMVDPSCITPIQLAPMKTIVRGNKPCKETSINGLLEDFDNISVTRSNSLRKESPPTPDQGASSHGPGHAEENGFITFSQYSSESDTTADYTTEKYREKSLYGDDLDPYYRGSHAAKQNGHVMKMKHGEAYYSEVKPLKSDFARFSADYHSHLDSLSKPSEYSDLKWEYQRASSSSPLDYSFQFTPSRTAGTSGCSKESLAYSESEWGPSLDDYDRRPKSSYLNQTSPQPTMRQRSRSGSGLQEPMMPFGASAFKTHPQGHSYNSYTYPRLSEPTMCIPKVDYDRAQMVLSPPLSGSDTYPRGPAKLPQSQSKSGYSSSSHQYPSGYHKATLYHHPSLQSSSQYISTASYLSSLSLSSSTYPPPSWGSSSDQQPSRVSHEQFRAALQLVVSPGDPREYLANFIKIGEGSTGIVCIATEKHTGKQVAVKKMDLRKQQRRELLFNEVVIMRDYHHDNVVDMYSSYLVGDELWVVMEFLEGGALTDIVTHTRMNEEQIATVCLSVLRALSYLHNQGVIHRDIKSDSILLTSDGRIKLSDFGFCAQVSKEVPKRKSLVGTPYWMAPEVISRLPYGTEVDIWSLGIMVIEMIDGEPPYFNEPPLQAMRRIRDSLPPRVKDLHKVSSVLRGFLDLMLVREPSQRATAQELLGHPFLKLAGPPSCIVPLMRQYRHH

Row | SMILES | inhibition [%]
1 | COc1cccc(/C=N/Nc2ncnc3c2cnn3-c2cccc(OC)c2)c1 | 1.31
2 | COc1ccc2ncn(-c3cc(O[C@H](C)c4ccccc4Cl)c(C(N)=O)s3)c2c1 | 1.71
3 | O=C(Nc1n[nH]c2cc(-c3cc(F)ccc3F)ccc12)C1CC1 | 3.42
4 | COc1ccc(-c2ccc3c(NC(=O)C4CC4)n[nH]c3n2)cc1 | -5.83
5 | Clc1ccc(CNc2nccc(-c3cnn4ncccc34)n2)cc1 | 8.39
6 | CN(C)CCOc1ccc(-c2cc(-c3ccc4c(c3)CCC4=NO)c(-c3ccncc3)o2)cc1 | -8.32
7 | COc1cc(N2CCN(C(C)C)CC2)ccc1Nc1nc(Nc2ccc(F)cc2C(=O)NC[C@@H](O)CO)c2cc[nH]c2n1 | 2.5
8 | Cc1ccc(C(=O)NC(C)C)cc1-c1ccc(C(=O)NCC2CC2)cc1 | -4.56
9 | O=C(Nc1ccc(Oc2ccc3[nH]c(NC(=O)c4ccccc4)nc3c2)cc1)Nc1cc(C(F)(F)F)ccc1F | 3.8
10 | Cc1ccc(C(=O)NC2CCC2)cc1-c1ccc(C(=O)NCC2CC2)cc1 | -0.72
11 | O=C1Nc2ccc(I)cc2C1=Cc1cc(Br)c(O)c(Br)c1 | 9.36
12 | COc1cc(C)c(N(C)C(=O)CN(C)C)cc1Nc1nc(Nc2cccc(F)c2C(N)=O)c2cc[nH]c2n1 | 1.86
13 | NS(=O)(=O)c1ccc(N/N=C2\C(=O)Nc3ccc(-c4cnco4)cc32)cc1 | 0.27
14 | CS(=O)(=O)CCNCc1ccc(-c2ccc3ncnc(Nc4ccc(OCc5ccccc5)c(Br)c4)c3c2)o1 | 1.46
15 | COc1cccc(-n2cnc3c(N/N=C/c4ccncc4)ncnc32)c1 | 6.09
16 | Cc1ccc(NC(=O)c2ccoc2)cc1-c1ccc(C(=O)NCC2CC2)cc1 | -1.43
17 | COc1ccc2cc(-c3c(-c4ccncc4)nc(-c4ccc([S+](C)[O-])cc4C)n3C)ccc2c1 (centres undefined) | -5.87

Row | SMILES | inhibition [%]
18 | CCS(=O)(=O)c1ccc(OC)c(Nc2ncc(-c3cccc(-c4ccccc4F)c3)o2)c1 | 6.6
19 | Fc1ccc(-c2ncn(C3CCNCC3)c2-c2ccnc(Oc3ccc(F)c(F)c3)n2)cc1 | 1.64
20 | COc1ccc2cc(-c3c(-c4ccncc4)nc(-c4ccc(S(C)(=O)=O)cc4C)n3C)ccc2c1 | -1.89
21 | O=C1NC(=O)C(c2cccc(Cl)c2)=C1Nc1ccc(Cl)c(C(=O)O)c1 | 0.06
22 | CN(C)c1ccc2c(c1)/C(=C/Nc1ccc(S(N)(=O)=O)cc1)C(=O)N2 | -3.51
23 | CN(c1ccc(NC(=O)Nc2c(Cl)cccc2Cl)cc1)c1ccnc(Nc2cccc(CS(C)(=O)=O)c2)n1 | 4.31
24 | COc1ccc(C2=C(N3CCc4ccccc43)C(=O)NC2=O)cc1 | 4.64
25 | NS(=O)(=O)c1ccc(Nc2cc(-c3ccc(O)c(F)c3)n[nH]2)cc1 | -6.87
26 | COc1cc2ncn(-c3cc(OCCc4ccccc4)c(C(N)=O)s3)c2cc1OC | -3.93
27 | CN1CCN(CCCNc2nc3ccc(Oc4ccc(NC(=O)Nc5cc(C(F)(F)F)ccc5F)cc4)cc3[nH]2)CC1 | 1.27
28 | CCc1ccc(Oc2nccc(-c3c(-c4ccc(F)cc4)ncn3C3CCNCC3)n2)cc1 | 6.56
29 | CCS(=O)(=O)c1ccc(OC)c(Nc2ncc(-c3ccccc3Cl)o2)c1 | 3.82
30 | c1ccc(-c2n[nH]cc2-c2ccnc(-c3ccc(OCCN4CCOCC4)cc3)c2)nc1 | -6.65
31 | COc1cc(Nc2ncc3c(C)nc(-c4cccc(Oc5ccccc5)c4)n3n2)cc(OC)c1OC | 1.86
32 | CNC(=O)c1cncc(/C=C/c2c(C)cccc2C)c1 | 7.14
33 | COc1cc(Nc2ncc3c(C)nc(-c4cccc(C(F)(F)F)c4)n3n2)cc(OC)c1OC | 5.75
34 | CCN(CC)Cc1ccc(Nc2nccc(-c3cnn4ncccc34)n2)cc1 | 1.9
